Measurements from PubChem BioAssay (Tox21).
Records with an inconclusive call do not appear. Active and inactive are the calls of the source. Unless noted, calls follow the shape of the dose curve; as a rule, active = well fitted curve in the direction sought with a large enough effect in the repeat runs; inconclusive = weak or mixed curves; inactive = no such curve, though single readings can be large; an effect the other way counts as inactive or inconclusive.

Assays:
[1] = target: Estrogen receptor (Homo sapiens) (UniProt P03372); assay: qHTS assay to identify small molecule agonists of the estrogen receptor alpha (ER-alpha) signaling pathway in the presence of an antagonist (AID 1259383; calls by dose curve; also: top concentration of the series differs between compounds; nearly all actives have a fitted effect of over 15% in size)
Estrogen receptor (Homo sapiens), sequence (P03372 whole entry, looked up): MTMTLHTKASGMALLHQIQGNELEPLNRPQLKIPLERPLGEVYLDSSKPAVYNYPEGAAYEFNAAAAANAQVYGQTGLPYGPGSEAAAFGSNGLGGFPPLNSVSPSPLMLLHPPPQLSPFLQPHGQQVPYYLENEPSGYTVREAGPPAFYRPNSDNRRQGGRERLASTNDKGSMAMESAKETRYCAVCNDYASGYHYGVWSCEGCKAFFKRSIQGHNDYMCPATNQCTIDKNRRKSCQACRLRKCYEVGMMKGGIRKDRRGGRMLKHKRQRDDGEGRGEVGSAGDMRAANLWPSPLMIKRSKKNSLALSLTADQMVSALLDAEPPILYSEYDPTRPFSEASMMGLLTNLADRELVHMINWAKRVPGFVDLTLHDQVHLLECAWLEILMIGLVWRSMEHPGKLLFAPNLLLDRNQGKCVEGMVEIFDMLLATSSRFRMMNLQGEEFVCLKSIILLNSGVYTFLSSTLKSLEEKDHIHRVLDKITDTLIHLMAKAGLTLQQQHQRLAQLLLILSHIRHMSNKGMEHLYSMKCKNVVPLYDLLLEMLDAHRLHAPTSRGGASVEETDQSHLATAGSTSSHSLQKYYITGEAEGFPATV
In short: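 Using VM7Luc4E2 cells seeded 24hr before treatment, antagonist ICI-182,780 (10.0nM final) was added, followed by compounds at 15 concentrations. Plates incubated 22hr; ONE-Glo luminescence quantified reporter activity.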

[2] = qHTS assay to identify small molecule agonists or antagonists of the thyroid stimulating hormone receptor (TSHR) signaling pathway - wild type cell line counter screen (AID 1259384; calls by dose curve)
In short: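 Wild-type Hek293 cells, 800/well, 18 h at 37C, then compound with Ro20-1724 for 30 min RT. cAMP by HTRF (cAMP-d2/anti-cAMP cryptate), 1 h RT, fluorescence read. 15 concentrations, triplicates.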

[3] = qHTS assay to identify small molecule agonists of the estrogen receptor alpha (ER-alpha) signaling pathway in the presence of an antagonist - cell viability counter screen (AID 1259386);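 also: series mostly up to about 92 µM; cells exposed to compounds for 22 h at 37 °C before the viability read; nearly all actives have a fitted effect of over 30% in size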
In short: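 ICI-182,780 at 10.0nM final accompanies the compound titration (15 concentrations, 22hr, 37C) on VM7Luc4E2 cells. The CellTiter-Fluor fluorescence readout runs in the same wells as the luciferase assay.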

[4] = target: Progesterone receptor (Homo sapiens) (UniProt P06401); assay: qHTS assay to identify small molecule agonists of the progesterone receptor (PR) signaling pathway (AID 1346784; calls by dose curve; also: nearly all actives have a fitted effect of over 30% in size)
Progesterone receptor (Homo sapiens), sequence (P06401 whole entry, looked up): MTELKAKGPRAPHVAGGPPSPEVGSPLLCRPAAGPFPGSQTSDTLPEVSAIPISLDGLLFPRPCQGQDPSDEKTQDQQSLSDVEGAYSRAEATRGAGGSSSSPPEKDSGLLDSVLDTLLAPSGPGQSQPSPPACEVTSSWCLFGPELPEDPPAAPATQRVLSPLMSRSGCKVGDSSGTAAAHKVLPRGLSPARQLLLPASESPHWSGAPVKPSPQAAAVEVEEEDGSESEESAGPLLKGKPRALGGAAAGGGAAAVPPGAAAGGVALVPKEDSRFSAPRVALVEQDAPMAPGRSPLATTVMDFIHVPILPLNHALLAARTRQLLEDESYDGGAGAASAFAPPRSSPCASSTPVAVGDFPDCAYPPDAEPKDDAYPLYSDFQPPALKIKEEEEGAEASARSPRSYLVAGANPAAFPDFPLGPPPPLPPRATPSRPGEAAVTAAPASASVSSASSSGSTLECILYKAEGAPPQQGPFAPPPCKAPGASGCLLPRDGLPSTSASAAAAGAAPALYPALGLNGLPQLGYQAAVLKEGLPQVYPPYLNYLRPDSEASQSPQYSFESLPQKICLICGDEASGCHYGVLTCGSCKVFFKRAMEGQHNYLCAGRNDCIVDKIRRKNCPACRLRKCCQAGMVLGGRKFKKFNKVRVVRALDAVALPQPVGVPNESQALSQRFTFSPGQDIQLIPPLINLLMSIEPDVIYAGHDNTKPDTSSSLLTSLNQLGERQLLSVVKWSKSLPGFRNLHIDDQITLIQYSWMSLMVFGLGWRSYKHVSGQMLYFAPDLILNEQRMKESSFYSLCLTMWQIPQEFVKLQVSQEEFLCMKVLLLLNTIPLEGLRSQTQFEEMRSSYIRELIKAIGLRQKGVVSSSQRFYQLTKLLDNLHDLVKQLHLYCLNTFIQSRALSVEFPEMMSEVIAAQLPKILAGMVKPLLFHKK
In short: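 HEK 293T PR-UAS-bla reporter cells, 2% charcoal-stripped FBS; 6 hr settle at 37C/5% CO2, compound (DMSO) 16 hr, LiveBLAzer B/G FRET substrate 2 hr RT, fluorescence intensity read.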

[5] = qHTS assay to identify small molecule antagonists of the progesterone receptor (PR) signaling pathway - cell viability counter screen (AID 1346798); also: series mostly up to about 92 µM; nearly all actives have a fitted effect of over 50% in size
In short: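 Luminescence readout (CellTiter-Glo, 30 min, RT) of viability in PR-UAS-bla HEK293T cells exposed to compound and R5020 agonist for 16 hr at 37C, 5% CO2; run in the same wells as the beta-lactamase reporter read.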

[6] = qHTS assay to identify small molecule agonists of the progesterone receptor (PR) signaling pathway - cell viability counter screen (AID 1346799; calls by dose curve; also: nearly all actives have a fitted effect of over 45% in size)
In short: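 HEK293T PR-UAS-bla, 3,000 cells/well, 2% charcoal-stripped FBS; 6 h settle, compound 16 h at 37C/5% CO2; LiveBLAzer 2 h RT, then CellTiter-Glo 30 min RT, luminescence read.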

[7] = qHTS assay to identify small molecule agonists of the TGF-beta/Smad signaling pathway - cell viability counter screen (AID 1346829); also: top concentration of the series differs between compounds; nearly all actives have a fitted effect of over 45% in size
In short: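 Cytotoxicity counter screen: CellTiter-Glo luminescence (30 min, room temperature) measured in the SBE-bla HEK 293T reporter wells after 5 hr compound treatment at 37 C and the 2 hr substrate step.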

[8] = qHTS assay to identify small molecule agonists of the TGF-beta/Smad signaling pathway (AID 1346859; active = well fitted activation curve with a large enough effect in the signal ratio in the repeat runs, not every such curve was filed as active; the % refers to the signal ratio; also: series mostly up to about 77 µM)
In short: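 Read-out: fluorescence at 460 and 530 nm (405 nm excitation) after a 2 hr room-temperature incubation with beta-lactamase FRET substrate. SBE-bla HEK 293T cells had been treated with test compounds for 5 hr at 37 C.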

[9] = target: Thyrotropin-releasing hormone receptor (Homo sapiens) (UniProt P34981); assay: qHTS assay to identify small molecule antagonists of the thyrotropin-releasing hormone receptor (TRHR) signaling pathway (AID 1346877; active = well fitted inhibition curve with a large enough effect in the repeat runs, not every such curve was filed as active; also: series mostly up to about 51 µM)
Thyrotropin-releasing hormone receptor (Homo sapiens), sequence (P34981 whole entry, looked up): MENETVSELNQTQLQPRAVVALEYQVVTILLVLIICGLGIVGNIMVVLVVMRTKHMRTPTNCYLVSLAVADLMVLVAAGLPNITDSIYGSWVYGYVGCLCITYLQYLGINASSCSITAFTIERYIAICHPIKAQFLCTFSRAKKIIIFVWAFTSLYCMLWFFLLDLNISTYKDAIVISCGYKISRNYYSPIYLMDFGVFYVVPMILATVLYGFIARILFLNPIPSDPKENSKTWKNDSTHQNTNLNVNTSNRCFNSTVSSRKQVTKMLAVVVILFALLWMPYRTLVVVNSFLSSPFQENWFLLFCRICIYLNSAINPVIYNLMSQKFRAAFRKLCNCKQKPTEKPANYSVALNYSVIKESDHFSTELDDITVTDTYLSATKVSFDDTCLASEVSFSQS
In short: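 Screening used HEK293 cells engineered with TRHR, with a brief 5 min room-temperature compound exposure preceding addition of TRH to 1 nM. The read-out was kinetic calcium-dye fluorescence, concentration-response from 15 doses in triplicate.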

[10] = target: Thyrotropin-releasing hormone receptor (Homo sapiens) (UniProt P34981); assay: qHTS assay to identify small molecule agonists of the thyrotropin-releasing hormone receptor (TRHR) signaling pathway (AID 1346891; calls by dose curve;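 also: HEK293 cells expressing TRHR with calcium dye readout; series mostly up to about 58 µM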)
In short: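 HEK293/TRHR cells, 1500 per well, 18 h 37 °C; Ca dye 2 h 37 °C; pin-tool compound addition (agonist mode); kinetic fluorescence 3 min, 1 s reads; 15 concentrations, triplicate.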

[11] = Caspase-3/7 induction in HepG2 cells by small molecules, qHTS assay (AID 1346978); also: nearly all actives have a fitted effect of over 15% in size
In short: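 Wild-type HepG2 cells, 2,000/well, settled 5 hr at 37 C and 5% CO2, then compound-treated for 17 hr; caspase-3/7 activity read by luminescent Caspase-Glo 3/7 after 30 min at room temperature.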

[12] = Caspase-3/7 induction in CHO-K1 cells by small molecules, qHTS cell viability counter screen (AID 1346979); also: nearly all actives have a fitted effect of over 35% in size
In short: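 CHO-K1 wt, 1,500 cells/well; 5hr pre-incubation 37C/5% CO2; compound pin transfer (DMSO); 16hr exposure; CellTiter-Fluor added, 1hr, fluorescence read.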

[13] = Caspase-3/7 induction in CHO-K1 cells by small molecules, qHTS assay (AID 1346980); also: nearly all actives have a fitted effect of over 15% in size
In short: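 Wild-type CHO-K1 cells exposed to compounds for 17hr at 37 C, 5% CO2. Caspase-3/7 activity then measured by Caspase-Glo 3/7 luminescence after 30min at room temperature.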

[14] = Caspase-3/7 induction in HepG2 cells by small molecules, qHTS cell viability counter screen (AID 1346981); also: series mostly up to about 92 µM; nearly all actives have a fitted effect of over 30% in size
In short: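 Multiplexed with the caspase-3/7 assay: HepG2 cells, 16 hr compound treatment, CellTiter-Fluor viability detection by fluorescence.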

[15] = target: Progesterone receptor (Homo sapiens) (UniProt P06401); assay: qHTS assay to identify small molecule antagonists of the progesterone receptor (PR) signaling pathway (AID 1346795; active = well fitted inhibition curve with a large enough effect in the signal ratio in the repeat runs, not every such curve was filed as active; the % refers to the signal ratio)
In short: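 Beta-lactamase reporter, HEK293T PR-UAS-bla line; 2% charcoal-stripped FBS; 6 hr pre-incubation, 37C/5% CO2. Compound + R5020 1 nM final, 16 hr. LiveBLAzer B/G FRET substrate, 2 hr RT; fluorescence intensity read.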

[16] = qHTS assay to identify small molecule antagonists of the TGF-beta/Smad signaling pathway - cell viability counter screen (AID 1346824); also: nearly all actives have a fitted effect of over 50% in size
In short: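 SBE-bla HEK 293T cells, incubated overnight, then compound plus 0.25 ng/mL TGF-beta1 (stock added) for 5 hr at 37 C. Viability was read in the same wells by CellTiter-Glo luminescence after 30 min at room temperature.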

[17] = Human pregnane X receptor (PXR) small molecule agonists, qHTS cell viability counter screen (AID 1346977); also: nearly all actives have a fitted effect of over 50% in size
In short: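 Fluorescence read-out (CellTiter-Fluor) of viability in PXR-Luc HepG2 cells, multiplexed with the luciferase agonist read. Compounds in DMSO added after 5hr plating; 24hr total exposure at 37C, 5% CO2.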

[18] = target: Thyrotropin receptor (Homo sapiens) (UniProt P16473); assay: qHTS assay to identify small molecule antagonists of the thyroid stimulating hormone receptor (TSHR) signaling pathway (AID 1259385; calls by dose curve; also: nearly all actives have a fitted effect of over 20% in size)
Thyrotropin receptor (Homo sapiens), sequence (P16473 whole entry, looked up): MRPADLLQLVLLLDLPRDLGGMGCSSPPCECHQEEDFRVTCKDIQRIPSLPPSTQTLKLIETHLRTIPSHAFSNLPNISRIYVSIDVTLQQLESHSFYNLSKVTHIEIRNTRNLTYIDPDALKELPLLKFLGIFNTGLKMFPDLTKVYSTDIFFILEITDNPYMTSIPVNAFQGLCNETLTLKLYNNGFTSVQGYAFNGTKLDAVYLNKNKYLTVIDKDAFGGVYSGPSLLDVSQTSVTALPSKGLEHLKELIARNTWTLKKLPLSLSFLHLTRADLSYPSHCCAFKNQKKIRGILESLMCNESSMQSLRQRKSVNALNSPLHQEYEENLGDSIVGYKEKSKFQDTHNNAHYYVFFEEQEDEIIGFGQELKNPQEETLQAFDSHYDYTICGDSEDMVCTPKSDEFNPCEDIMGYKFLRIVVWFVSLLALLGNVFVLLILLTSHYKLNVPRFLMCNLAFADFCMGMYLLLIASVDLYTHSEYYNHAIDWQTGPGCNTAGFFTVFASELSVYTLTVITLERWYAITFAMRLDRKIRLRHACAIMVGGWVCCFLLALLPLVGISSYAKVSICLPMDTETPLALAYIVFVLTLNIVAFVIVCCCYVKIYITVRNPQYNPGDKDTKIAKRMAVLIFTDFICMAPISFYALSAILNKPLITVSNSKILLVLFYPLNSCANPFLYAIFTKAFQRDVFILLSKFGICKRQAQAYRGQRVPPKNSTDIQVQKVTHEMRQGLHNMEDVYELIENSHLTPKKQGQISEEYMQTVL
In short: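 TSHR-HEK293 cells (800/well) plated 18 h, then compounds with Ro20-1724 and TSH at 1.5 ng/mL final, 30 min at room temperature. cAMP quantified by HTRF (cAMP-d2/anti-cAMP-cryptate, 1 h); 15 concentrations in triplicate.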
% is scaled to controls: 0 for no effect and ±100 for the full control effect.

OC[C@H]1O[C@@H](O[C@@H]2[C@@H](CO)O[C@](O)(CO)[C@H]2O)[C@H](O)[C@@H](O)[C@H]1O
inactive: Potency [1] | outcome [2] | outcome [3] | Potency [4] | outcome [5] | outcome [6] | outcome [7] | outcome [8] | outcome [9] | outcome [10] | outcome [11] | Potency [12] | outcome [13] | outcome [14]

N#CCC(=O)NN
inactive: Potency [1] | outcome [2] | Potency [4] | Potency [15] | outcome [6] | outcome [16] | outcome [7] | outcome [8] | outcome [9] | outcome [10] | outcome [17] | outcome [11] | Potency [12] | outcome [13] | outcome [14]

O=C(NCN1CCOCC1)c1cnccn1
inactive: Potency [1] | outcome [3] | Potency [4] | outcome [6] | outcome [16] | outcome [8] | outcome [9] | outcome [10] | outcome [11] | outcome [13] | outcome [14]

CCCCCCCCCOC(=O)CCCCC(=O)OCCCCCCC
inactive: outcome [2] | outcome [18] | Potency [4] | outcome [5] | outcome [6] | outcome [8] | outcome [9] | outcome [10] | outcome [17] | outcome [11] | Potency [12] | outcome [13] | outcome [14]

Nc1nc(-c2ccccc2)c(Br)c(=O)[nH]1
inactive: Potency [1] | outcome [2] | outcome [3] | Potency [4] | Potency [15] | outcome [6] | outcome [16] | outcome [7] | outcome [8] | outcome [17] | outcome [11] | outcome [13] | outcome [14]

CCCCCCCCCCCCCCCCCCOCCO
inactive: activation [1] -1.02% [at 19 µM] | activity change, negative = inhibition [18] -0.175% [at 19 µM] | activity change, negative = cytotoxicity [3] 0.983% [at 19 µM] | activation [4] 3.24% [at 19 µM] | viability change, negative = cytotoxic [16] -1.95% [at 15.8 µM] | activation [8] -0.657% [at 15.8 µM] | activity, negative = inhibition [9] 2.83% [at 10.5 µM] | activation [10] -0.279% [at 11.8 µM] | activity change, negative = cytotoxicity [17] 5.85% [at 19 µM] | caspase activation [11] 0.0407% [at 19 µM] | activity change, negative = cytotoxicity [12] -0.155% [at 19 µM] | caspase-3/7 activation [13] -1.25% [at 19 µM] | activity change, negative = cytotoxicity [14] 7.52% [at 19 µM]

CC(C)=CCC[C@@](C)(O)[C@H]1CC=C(C)CC1
inactive: outcome [2] | outcome [18] | outcome [3] | Potency [4] | Potency [15] | outcome [6] | outcome [16] | outcome [7] | outcome [8] | outcome [11] | Potency [12] | outcome [13] | outcome [14]

O=C(Cl)c1ccccc1[N+](=O)[O-]
inactive: outcome [2] | outcome [18] | outcome [3] | Potency [4] | Potency [15] | outcome [5] | outcome [6] | outcome [16] | outcome [7] | outcome [8] | outcome [9] | outcome [10] | outcome [17] | outcome [11] | Potency [12] | outcome [13] | outcome [14]

C=CC(=O)CCCCC
inactive: outcome [2] | outcome [18] | outcome [3] | Potency [4] | Potency [15] | outcome [5] | outcome [6] | outcome [16] | outcome [7] | outcome [8] | outcome [17] | outcome [11] | Potency [12] | outcome [13] | outcome [14]

C#CCN[C@@H]1CCc2ccccc21
inactive: Potency [1] | outcome [2] | Potency [4] | Potency [15] | outcome [5] | outcome [6] | outcome [16] | outcome [7] | outcome [8] | outcome [9] | outcome [10] | outcome [11] | Potency [12] | outcome [13] | outcome [14]

CCn1cc(C(=O)O)c(=O)c2cnc(N3CCCC3)nc21
inactive: cAMP activity change [2] -5.06% [at 8.39 µM] | activity change, negative = inhibition [18] -0.0847% [at 8.39 µM] | activity change, negative = cytotoxicity [3] -1.71% [at 8.39 µM] | activation [4] 0.947% [at 8.39 µM] | activity change, negative = inhibition [15] 1.66% [at 8.39 µM] | activity change, negative = cytotoxicity [5] 1.24% [at 8.39 µM] | activity change, negative = cytotoxicity [6] 1.71% [at 8.39 µM] | viability change, negative = cytotoxic [16] 10.1% [at 6.97 µM] | activation [8] -0.108% [at 6.97 µM] | activity, negative = inhibition [9] 1.25% [at 4.65 µM] | activation [10] -0.507% [at 5.23 µM] | caspase activation [11] 1.75% [at 8.39 µM] | activity change, negative = cytotoxicity [12] 1.69% [at 8.39 µM] | caspase-3/7 activation [13] 1.6% [at 8.39 µM] | activity change, negative = cytotoxicity [14] -1.49% [at 8.39 µM]

CC1=C(O)C(=O)C(C)O1 (centres undefined)
inactive: Potency [1] | outcome [2] | outcome [3] | Potency [4] | outcome [5] | outcome [6] | outcome [16] | outcome [7] | outcome [8] | outcome [9] | outcome [10] | outcome [17] | outcome [11] | Potency [12] | outcome [13] | outcome [14]

N#Cc1ccccc1O
inactive: Potency [1] | outcome [2] | outcome [18] | Potency [4] | outcome [5] | outcome [6] | outcome [16] | outcome [7] | outcome [8] | outcome [9] | outcome [10] | outcome [17] | outcome [11] | Potency [12] | outcome [13] | outcome [14]

CC(C)(C)NC[C@H](O)COc1cccc2c1CCCC2=O
inactive: Potency [1] | outcome [3] | Potency [4] | outcome [5] | outcome [6] | outcome [16] | outcome [7] | outcome [8] | outcome [9] | outcome [10] | outcome [17] | outcome [11] | Potency [12] | outcome [13] | outcome [14]

CC(C)C[C@@H]1[C@H](c2ccccc2)OC(=O)N1CCCN1CCCCCC1
inactive: Potency [1] | outcome [2] | outcome [18] | outcome [3] | Potency [4] | outcome [16] | outcome [7] | outcome [8] | outcome [9] | outcome [10] | outcome [11] | Potency [12] | outcome [13] | outcome [14]

Cc1cc(-c2ccccc2)nnc1NCCN1CCOCC1
inactive: Potency [1] | outcome [2] | outcome [18] | Potency [4] | Potency [15] | outcome [5] | outcome [6] | outcome [16] | outcome [7] | outcome [8] | outcome [17] | outcome [11] | outcome [13] | outcome [14]

O=S(=O)(O)c1ccc2c(N=Nc3ccc(S(=O)(=O)O)c4ccccc34)c(O)c(S(=O)(=O)O)cc2c1
inactive: cAMP activity change [2] -0.796% [at 8.39 µM] | activity change, negative = inhibition [18] -3.96% [at 8.39 µM] | activation [4] 2.07% [at 8.39 µM] | activity change, negative = cytotoxicity [5] 12.1% [at 8.39 µM] | activity change, negative = cytotoxicity [6] 18.6% [at 8.39 µM] | viability change, negative = cytotoxic [16] 5.53% [at 6.97 µM] | activity change, negative = cytotoxicity [7] 12.6% [at 6.97 µM] | activation [8] 0.897% [at 6.97 µM] | caspase activation [11] -0.326% [at 8.39 µM] | caspase-3/7 activation [13] -0.308% [at 8.39 µM]
